Screening results (PubChem BioAssay)
A selection: hits, their analogues and other compounds. The true share with any hit is near 4.8%.
AI-2 QS modul – Vibrio harveyi AI-2 quorum sensing modulation | activity change, % at 7.5 µM | Vibrio harveyi JMH597 AI-2 luminescence/OD600 ratio, 9 h; stronger effect = lower value; strain lacks LuxN and CqsS sensors; 0 = neutral-control median | hit rate 0.4% among 300,000 | AID 2094; in the data active = activity change below about -75%, passing the limit was not always enough;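 also: luminescence divided by OD600 gain over 9 h not by final OD600 alone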
ALR inh – human ALR oxidase inhibition via reduced H2O2; P55789; purified ALR, DTT oxidation, H2O2 HRP-luminol luminescence; inhibition, % (test concentration not listed); hit rate 3.8% among 290,000; AID 485317;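 active = mean replicate inhibition above about 79%, with every replicate also reaching it, limit read from the data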
Target sequence (P55789 whole entry, looked up): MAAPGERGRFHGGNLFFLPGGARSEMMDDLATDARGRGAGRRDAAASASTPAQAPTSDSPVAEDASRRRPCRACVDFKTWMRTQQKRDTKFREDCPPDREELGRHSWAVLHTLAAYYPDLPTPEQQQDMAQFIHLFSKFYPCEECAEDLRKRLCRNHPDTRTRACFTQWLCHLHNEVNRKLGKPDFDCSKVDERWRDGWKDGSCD
HIF act – HIF pathway transcriptional activation; U2OS HRE-luciferase reporter, luminescence; normalized: DMSO 0%, desferrioxamine 100%; activation, % at 7.5 µM (by protocol); hit rate 0.32% among 300,000; AID 1910;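 active = mean activation of at least 10% of the iron chelator positive control signal, with at least half of replicates also reaching 10%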
SUMO Mot1 rescue – SUMOylation pathway inhibition by Mot1-301 growth rescue; S. cerevisiae Mot1-301 growth rescue, ATP luminescence, 38.5C; percent above DMSO median, 100 means doubled; growth rescue, % at 18.8 µM; hit rate 1% among 320,000; AID 2716;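 active = every valid replicate shows activation above 250% relative to neutral control wells; inactive = the rest, any valid replicate at or below 250%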;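 also: OY570 slx delta 5 strain wells were the positive control but not used for scaling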
* marks the source's active call; other numbers are inactive results; ? = inconclusive; . = no result shown.

SMILES	AI-2 QS modul	ALR inh	HIF act	SUMO Mot1 rescue
CS(=O)(=O)c1ccc2nc(NC(=O)c3ccccc3Cl)sc2c1	-5.0	11.1	-0.3	4.7
CCCc1nc(SCC(=O)NCC2CCCO2)c2c(=O)n(C)c(=O)n(C)c2n1 (stereo unspecified)	32.1	-5.5	1.1	356.7
COc1ccc(NC(=O)CSc2nc3c(c(=O)n2C)SCC3)cc1OC	43.5	98.9*	0.5	1.1
O=C(c1cc(-c2ccc(O)cc2)on1)N1CCN(c2ccc(F)cc2)CC1	3.3	90.9*	0.1	2.6
CC(C)C[C@H](N)C(=O)N1CCC(C(=O)N[C@H](C(=O)NC(C)c2ccccc2)C(C)C)CC1 (stereo partly specified)	6.0	-16.7	-0.3	788.0*
CC(C)(O)C#Cc1ccc(C(=O)NCCC(=O)O)s1	7.1	-3.8	-0.2	1.0
CC(C(=O)N1c2ccc(F)cc2CCC1C)N1C(=O)c2ccccc2C1=O (stereo unspecified)	1.3	-3.5	-14.4	262.2*
CC1CCN(CCCNC(=O)COc2cc(=O)n(C)c3ccccc23)CC1	-1.0	-9.5	-0.4	1.9
Cc1c(NS(=O)(=O)c2ccc3nc(COc4ccccc4Cl)[nH]c3c2)c(=O)n(-c2ccccc2)n1C	18.3	98.7*	-0.2	0.8
CCC1(c2ccc(F)cc2)NC(=O)N(CC(=O)NCc2ccc(C)cc2)C1=O (stereo unspecified)	-77.7*	-8.9	-0.6	8.8
COc1cc(SC)ccc1C(=O)Nc1ccc(OCC(=O)N2CCOCC2)cc1	23.2	.	0.7	.
COc1ccc(-c2cn[nH]c2-c2ccc(OCC(=O)NN)cc2O)cc1	17.6	78.2*	-0.1	228.8
CCCCSc1nc(O)c(C2OC(=O)c3c2ccc(OC)c3OC)c(=O)n1C (stereo unspecified)	25.9	?	1.8	332.2
COc1ccc(C(=O)CSc2nnc(Cn3cnc4ccccc43)o2)cc1	14.7	-40.8	-0.2	5.9
COc1ccccc1/C=C/C(=O)NCC(=O)N/N=C/c1ccc2c(c1)OCO2	16.9	88.3*	-0.2	11.0
CC(C)C(NC(=O)c1ccc(F)cc1)C(=O)NC1(C)CCS(=O)(=O)C1 (stereo unspecified)	.	2.0	.	-12.0
Cc1cc(C)cc(N2C(=O)CSC2c2ccccn2)c1 (stereo unspecified)	27.1	98.7*	-0.7	-18.0
COc1ccc(NC2c3ccccc3C(=O)N2c2cccnc2)cc1Cl (stereo unspecified)	1.0	82.6*	0.6	-7.8
CN(Cc1nc2ccccc2n1C)c1ccccc1	3.8	98.7*	1.1	5.7
O=C1CCCc2c1sc1nc3n(c(=O)c21)CCCCC3	10.6	-3.3	1.9	78.2
Cc1ccc(S(=O)(=O)NCCc2cn3nc(C)c(C)nc3n2)cc1C	8.8	-10.2	-0.2	267.4*
O=C(NCCSc1c[nH]c2ccccc12)c1ccc(Br)o1	35.4	46.7	16.1*	-30.7
CN1CCN(C(CNS(=O)(=O)c2ccc([N+](=O)[O-])cc2)c2ccc(F)cc2)CC1 (stereo unspecified)	24.4	.	-0.4	-10.2
O=C(Nc1ccccn1)c1cccc(S(=O)(=O)N2CCCC2)c1	32.7	-17.2	0.2	2.4
O=C(Nc1oc2ccccc2c(=O)c1-c1ccc(Cl)cc1)c1ccco1	40.9	15.0	.	-24.6
SMILES	AI-2 QS modul	ALR inh	HIF act	SUMO Mot1 rescue
O=C(NC1CCCCC1)c1sc(=S)n2c1[nH]c(=O)c1ccccc12	-1.0	96.9*	0.5	-9.0
CC#CCCCC(=O)Nc1cccc(C(=O)O)c1	15.6	89.9*	1.6	-15.1
Cn1c(SCc2c(F)cccc2Cl)nc2c(c1=O)SCC2	17.3	.	0.1	4.1
O=S(=O)(c1ccc(-c2csc(-c3cccnc3)n2)cc1)N1CCCC1	22.4	96.6*	0.1	.
CCOC(=O)N/N=C/c1ccc(N2CCOCC2)s1	11.3	98.6*	1.5	-11.7
CC1CCCCN1c1ccc(N)cc1C(N)=O (stereo unspecified)	4.0	93.8*	-0.1	626.8
O=C(NCCO)c1ccc(Oc2ccc(C(F)(F)F)cc2[N+](=O)[O-])cc1	17.9	-19.5	-0.4	439.6
CCOC(=O)c1c(CSc2cccs2)n(C)c2cc(Br)c(O)c(CN(C)C)c12	0.2	98.7*	-0.1	-17.0
CCn1cc(/C=C(\NC(=O)c2ccc(OC)c(OC)c2)C(=O)NCCCN2CCOCC2)c2ccccc21	18.9	.	-4.0	.
CCc1ccc(-c2nc(CS(=O)CC(=O)NCCN3CCCCCC3)c(C)o2)cc1 (stereo unspecified)	-11.8	99.5*	-0.4	0.0
Cc1c(C)n2c(SCC(=O)N3CC(C)OC(C)C3)nnc2[nH]c1=O (stereo unspecified)	16.3	-0.7	-0.6	3.2
O=C(NCCN1CCN(c2ccccc2)CC1)c1ccccc1F	5.3	98.7*	0.4	-17.7
Cc1cc(NC(=O)C(C)SCC(=O)Nc2ccccc2C(C)(C)C)no1 (stereo unspecified)	2.6	-10.7	-0.3	1.0
COCc1ccc(C(=O)N2CCCC(Nc3ccc(C(C)C)cc3)C2)s1 (stereo unspecified)	26.9	92.9*	0.3	-14.7
Cn1nccc1C(=O)Nc1nnc(C2CC2)s1	0.0	0.3	-0.2	-11.9
N#CCC(=O)Nc1ccc(C(=O)NCc2ccccn2)cc1	27.2	98.7*	0.3	-1.1
Cc1csc(=O)n1CC(=O)OC(C)C(=O)Nc1cccc(Cl)c1 (stereo unspecified)	21.5	-1.6	-0.3	-5.2
COC(=O)C1=C(C)Nc2[nH]c(=S)[nH]c(=O)c2C1c1ccc(O)cc1 (stereo unspecified)	19.6	31.4	-0.2	-0.1
O=C(N/N=C/c1ccccc1C(F)(F)F)c1ccc(O)cc1	-19.2	-4.7	3.8	8.1
CCOC(=O)N1CCN(C(=O)CSCC(=O)Nc2nc(-c3ccc(OC)cc3)cs2)CC1	12.8	98.6*	1.5	-25.2
CC1CCN(Cc2nnnn2CCCC(=O)NCC(C)(C)N2CCOCC2)CC1	10.6	4.8	-0.9	-14.7
COc1cc(/C=N/N2C(C)CCCC2C)cc(OC)c1O (stereo unspecified)	4.4	99.6*	-0.1	-9.9
CCc1nnc(NC(=O)CSc2ncnc3c2cnn3-c2ccc(OC)cc2)s1	14.3	-3.6	0.1	141.0
COc1ccc(/C(C)=N/NC(=O)CN(c2ccc(OC)cc2)S(=O)(=O)c2ccccc2)cc1	9.2	-7.8	-7.0	3.5
Cc1ccc(C)c(N2CCN(C(=O)c3ccc4nsnc4c3)CC2)c1	22.1	0.5	0.8	-16.3
Cc1cc(Br)c(NC(=O)CN2CCCC2)c(Br)c1	12.1	.	1.8	.
COc1ccc(C(=O)N/N=C/c2ccc(N3CCOCC3)o2)cc1OC	26.3	.	0.0	-14.6
COc1ccc(CCN(C)Cc2ccc(C(=O)Nc3ccccc3)cc2)cc1OC	53.1	2.2	1.4	-14.2
